Reference: PubChem BioAssay
The source made the active and inactive calls.

How the values were obtained:
Albumin (Bos taurus) = Albumin (Bos taurus) (UniProt P02769); experiment: compounds binding labelled BSA control protein – biochemical, small-molecule microarray, Alexa647 label, 635/667 nm fluorescence, artefact control for SMM control protein annotation, profiling panel (AID 1118); settings: BSA-A647 binding, fluorescence 635 nm, higher = more signal;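 note: score merges 667 nm emission intensity and signal-to-noise per printed compound spot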
Sequence of Albumin (Bos taurus) (P02769 whole entry, looked up): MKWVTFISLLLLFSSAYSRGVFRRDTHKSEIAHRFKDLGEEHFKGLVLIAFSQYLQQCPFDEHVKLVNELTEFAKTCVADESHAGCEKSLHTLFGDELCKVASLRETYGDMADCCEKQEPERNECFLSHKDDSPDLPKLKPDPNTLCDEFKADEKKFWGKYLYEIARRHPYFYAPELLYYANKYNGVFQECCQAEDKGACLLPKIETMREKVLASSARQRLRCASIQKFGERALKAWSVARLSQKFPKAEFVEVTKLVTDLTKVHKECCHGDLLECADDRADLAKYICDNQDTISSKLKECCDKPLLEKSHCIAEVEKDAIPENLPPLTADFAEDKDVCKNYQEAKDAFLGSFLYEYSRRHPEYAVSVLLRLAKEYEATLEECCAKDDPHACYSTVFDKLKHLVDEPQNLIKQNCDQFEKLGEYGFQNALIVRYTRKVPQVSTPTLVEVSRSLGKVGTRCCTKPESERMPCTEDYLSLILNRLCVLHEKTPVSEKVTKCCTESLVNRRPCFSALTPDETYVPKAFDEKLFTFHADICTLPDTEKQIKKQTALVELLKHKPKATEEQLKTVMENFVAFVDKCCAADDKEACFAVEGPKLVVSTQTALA

[1] = probe aXIP binding to arrayed compounds – biochemical, NeuroSMM set, 635/667 nm fluorescence, primary screen (AID 1119); settings: small-molecule microarray, higher = more signal, called active from +8 up or from −8 down;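 note: probe is the protein aXip251-270 applied at 1 µg/mL to compound-printed slides; binding of probe to printed compounds measured as 667 nm fluorescence plus signal to noise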
[2] = probe aNOTCH3 binding on compound microarray – biochemical, small-molecule microarray, 635/667 nm fluorescence, primary screen (AID 1120); settings: higher = more signal;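 note: probe is a biotin-tagged antibody raised against NOTCH3 rather than NOTCH3 protein; score merges spot fluorescence near 667 nm with spot signal to noise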
[3] = probe aNOTCH2 binding on compound microarray – biochemical, small-molecule microarray, 635/667 nm fluorescence, primary screen (AID 1121); settings: higher = more signal;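 note: score merges feature fluorescence read at 667 nm with its signal to noise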
[4] = molecular target: Carbonic anhydrase 2 (Homo sapiens) (UniProt P00918); experiment: compounds binding carbonic anhydrase 2 – biochemical, small-molecule microarray, Alexa647-labelled CAII, profiling panel (AID 1122); settings: CAII-A647 binding fluorescence, higher = more signal
[5] = COS7 lysate on small-molecule microarray, probe aHis, 635 nm (AID 1123); settings: COS7 cell lysate, fluorescence, higher = more signal;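 note: z-score combines 667nm fluorescence intensity with signal-to-noise per printed compound spot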
[6] = probe aLAP1 signal on lysate-treated microarray – cell lysate, small-molecule microarray, COS7 lysate, primary screen (AID 1124); settings: probe aLAP1, fluorescence, higher = more signal;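 note: lysate comes from COS7 cells expressing LAP1 and is applied at 0.3 µg/mL; score merges spot fluorescence near 667 nm with signal-to-noise over triplicate slides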
Sam68 (KHDRBS1) = experiment: compounds binding KHDRBS1 protein – biochemical, small-molecule microarray, 635 nm fluorescence, primary screen (AID 1125); settings: higher = more signal;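 note: score merges 667 nm channel intensity with signal to noise over triplicate slides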
[7] = system: Chordin-like protein 2 (CHRDL2); experiment: compounds binding chordin-like 2 – biochemical, small-molecule microarray, 635 nm fluorescence, primary screen (AID 1126); settings: fluorescence 635 nm, higher = more signal;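 note: printed compound slides probed with Chrdl2 protein at 4 µg/mL for 1 h at 4 C; score merges 667 nm emission intensity with signal to noise over three replicate slides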
[8] = molecular target: Concanavalin-A (Canavalia ensiformis) (UniProt P02866); experiment: compounds binding concanavalin A lectin – biochemical, small-molecule microarray, Alexa647 label, 635 nm, artefact control for SMM control protein annotation, primary screen (AID 1127); settings: ConA-A647 binding fluorescence, higher = more signal;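 note: z combines 667 nm emission intensity with signal-to-noise across three replicate slides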
Sequence of Concanavalin-A (Canavalia ensiformis) (P02866 whole entry, looked up): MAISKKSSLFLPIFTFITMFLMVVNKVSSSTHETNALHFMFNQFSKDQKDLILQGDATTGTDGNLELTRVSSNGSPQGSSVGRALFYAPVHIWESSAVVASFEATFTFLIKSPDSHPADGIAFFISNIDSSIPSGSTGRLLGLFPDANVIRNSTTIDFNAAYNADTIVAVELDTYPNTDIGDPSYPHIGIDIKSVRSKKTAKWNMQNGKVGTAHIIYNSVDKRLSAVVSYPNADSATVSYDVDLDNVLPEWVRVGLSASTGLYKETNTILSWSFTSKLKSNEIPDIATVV

[9] = compounds binding Alexa647 anti-His antibody – biochemical, small-molecule microarray, 635 nm fluorescence, artefact control for SMM control protein annotation, primary screen (AID 1128); settings: higher = more signal;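 note: score merges feature fluorescence with signal-to-noise for each printed compound spot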
[10] = system: Human papillomavirus type 1a E7 protein (residues 1-88); experiment: HPV1a E7 small-molecule binders, primary screen, biochemical, small-molecule microarray, residues 1-88, 635 nm (AID 1129); settings: small-molecule microarray binding, fluorescence 635 nm; higher = more signal
[11] = molecular target: Focal adhesion kinase 1 (Homo sapiens) (UniProt Q05397); experiment: PTK2 protein binding on printed compound slides – biochemical, small-molecule microarray, 635/667 nm fluorescence, BSA, DTT, primary screen (AID 1130); settings: 635 nm fluorescence, higher = more signal;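 note: composite of spot emission at 667 nm and signal to noise over triplicate slides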
Sequence of Focal adhesion kinase 1 (Homo sapiens) (Q05397 whole entry, looked up): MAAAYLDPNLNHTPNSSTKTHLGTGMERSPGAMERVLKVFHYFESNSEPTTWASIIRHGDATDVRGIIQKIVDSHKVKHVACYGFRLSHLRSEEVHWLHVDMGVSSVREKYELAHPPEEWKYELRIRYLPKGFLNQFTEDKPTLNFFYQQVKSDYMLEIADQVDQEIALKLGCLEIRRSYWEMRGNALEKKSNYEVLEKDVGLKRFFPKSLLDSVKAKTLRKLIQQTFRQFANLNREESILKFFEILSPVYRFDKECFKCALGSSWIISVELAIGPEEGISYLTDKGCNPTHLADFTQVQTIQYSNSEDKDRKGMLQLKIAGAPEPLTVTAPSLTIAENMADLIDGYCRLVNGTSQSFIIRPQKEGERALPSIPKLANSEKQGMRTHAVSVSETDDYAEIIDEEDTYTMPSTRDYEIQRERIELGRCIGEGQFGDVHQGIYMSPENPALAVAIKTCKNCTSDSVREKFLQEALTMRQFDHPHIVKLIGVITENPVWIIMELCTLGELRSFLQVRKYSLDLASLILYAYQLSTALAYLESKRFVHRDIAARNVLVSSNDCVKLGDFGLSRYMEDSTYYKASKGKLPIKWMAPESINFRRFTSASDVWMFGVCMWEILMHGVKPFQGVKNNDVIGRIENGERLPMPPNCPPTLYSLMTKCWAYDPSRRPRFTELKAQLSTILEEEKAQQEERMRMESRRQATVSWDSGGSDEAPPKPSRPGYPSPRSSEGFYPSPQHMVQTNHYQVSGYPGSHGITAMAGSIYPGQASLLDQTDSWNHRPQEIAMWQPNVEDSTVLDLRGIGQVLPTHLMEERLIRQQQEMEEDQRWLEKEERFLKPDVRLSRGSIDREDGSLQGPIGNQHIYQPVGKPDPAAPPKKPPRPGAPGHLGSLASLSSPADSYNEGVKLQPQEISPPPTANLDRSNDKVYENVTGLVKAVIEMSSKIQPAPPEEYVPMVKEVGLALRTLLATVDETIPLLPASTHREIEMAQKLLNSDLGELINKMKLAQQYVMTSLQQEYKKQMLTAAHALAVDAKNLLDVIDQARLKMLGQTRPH

[12] = system: Fibrinogen (Alexa647-labelled); experiment: Alexa647-fibrinogen binding to printed small molecules – biochemical, small-molecule microarray, 635/667 nm fluorescence, artefact control for SMM control-protein annotation, profiling panel (AID 1131); settings: fibrinogen-A647 binding fluorescence, higher = more signal;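 note: z-score merges 667 nm fluorescence with per-spot signal-to-noise over triplicate slides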
[13] = molecular target: Follistatin (Homo sapiens) (UniProt P19883); experiment: FST protein binding to printed compounds – biochemical, small-molecule microarray, 635/667 nm fluorescence, primary screen (AID 1132); settings: 635 nm fluorescence, higher = more signal
Sequence of Follistatin (Homo sapiens) (P19883 whole entry, looked up): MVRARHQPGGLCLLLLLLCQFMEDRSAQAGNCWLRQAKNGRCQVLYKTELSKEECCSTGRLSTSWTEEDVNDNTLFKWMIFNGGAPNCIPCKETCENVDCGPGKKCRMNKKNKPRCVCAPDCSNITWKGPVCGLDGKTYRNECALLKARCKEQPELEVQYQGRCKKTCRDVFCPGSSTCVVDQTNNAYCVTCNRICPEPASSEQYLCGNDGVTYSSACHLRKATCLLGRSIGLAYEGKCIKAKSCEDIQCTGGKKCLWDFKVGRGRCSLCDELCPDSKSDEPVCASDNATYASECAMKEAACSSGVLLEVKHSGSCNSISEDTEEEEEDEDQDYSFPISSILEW

[14] = molecular target: Fibroblast growth factor 2 (Homo sapiens) (UniProt P09038); experiment: basic fibroblast growth factor binding to printed compounds – biochemical, small-molecule microarray, 635/667 nm fluorescence, primary screen (AID 1133); settings: FGF2, fluorescence 635/667, higher = more signal
Sequence of Fibroblast growth factor 2 (Homo sapiens) (P09038 whole entry, looked up): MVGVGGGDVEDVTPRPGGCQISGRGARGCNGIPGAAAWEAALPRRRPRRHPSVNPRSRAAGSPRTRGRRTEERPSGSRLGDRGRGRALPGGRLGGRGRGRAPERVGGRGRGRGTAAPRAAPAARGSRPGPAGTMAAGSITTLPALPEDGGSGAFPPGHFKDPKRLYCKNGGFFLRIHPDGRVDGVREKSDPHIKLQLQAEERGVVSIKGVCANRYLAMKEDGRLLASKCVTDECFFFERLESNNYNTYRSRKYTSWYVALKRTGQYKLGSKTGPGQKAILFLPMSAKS

[15] = JC-1 mitochondrial potential readout, lung cancer cells – cell-based, A549, JC-1 fluorescence, basal, 24 h, 100 nL, profiling panel (AID 1138); settings: higher = more signal;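 note: A549 lung adenocarcinoma cells under basal conditions with no added stimulus; test concentration not given here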
Lefty1 = Lefty1 protein binding to printed compounds – biochemical, small-molecule microarray, 635/667 nm fluorescence, primary screen (AID 1139); settings: fluorescence 635/667, higher = more signal
[16] = system: wheat germ agglutinin (Triticum aestivum), Alexa647-labelled; experiment: Alexa647-WGA lectin binding to printed small molecules – biochemical, small-molecule microarray, 635/667 nm fluorescence, artefact control for SMM control-protein annotation, profiling panel (AID 1140); settings: WGA-A647 binding, 635 nm fluorescence, higher = more signal;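 note: score merges 667 nm feature emission with signal to noise over triplicate slides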
[17] = molecular target: Luciferin 4-monooxygenase (Photinus pyralis) (UniProt P08659); experiment: inhibition of purified Photinus pyralis luciferase – biochemical, luminescence, purified enzyme, 2006 set, primary screen (AID 1141); settings: purified firefly luciferase, SteadyGlo luminescence, 30 min; higher = more signal, called active from +8 up or from −8 down;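 note: cell-free assay with purified firefly luciferase at 100 ng per well in PBS; test concentration not given here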
Sequence of Luciferin 4-monooxygenase (Photinus pyralis) (P08659 whole entry, looked up): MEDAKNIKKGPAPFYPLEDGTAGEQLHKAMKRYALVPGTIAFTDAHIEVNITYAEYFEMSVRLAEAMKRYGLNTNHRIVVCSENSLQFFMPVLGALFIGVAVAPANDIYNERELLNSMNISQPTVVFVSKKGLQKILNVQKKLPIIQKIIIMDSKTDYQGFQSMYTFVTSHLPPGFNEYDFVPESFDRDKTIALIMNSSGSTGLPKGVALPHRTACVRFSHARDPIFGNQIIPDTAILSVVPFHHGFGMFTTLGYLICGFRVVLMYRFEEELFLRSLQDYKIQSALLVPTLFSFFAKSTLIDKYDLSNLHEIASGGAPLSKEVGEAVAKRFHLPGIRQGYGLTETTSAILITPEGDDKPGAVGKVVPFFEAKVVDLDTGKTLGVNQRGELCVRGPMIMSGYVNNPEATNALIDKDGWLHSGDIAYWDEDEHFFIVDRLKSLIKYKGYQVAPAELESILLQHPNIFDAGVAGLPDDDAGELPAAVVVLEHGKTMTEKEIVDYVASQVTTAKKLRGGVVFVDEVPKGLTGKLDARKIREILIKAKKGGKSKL

SMILES	composite z-score (Albumin (Bos taurus))	composite Z-score [1]	composite z-score [2]	composite z-score [3]	composite z-score [4]	composite z-score [5]	composite z-score [6]	composite z-score (Sam68 (KHDRBS1))	composite z-score [7]	composite z-score [8]	composite z-score [9]	composite z-score [10]	composite z-score [11]	composite z-score [12]	composite z-score [13]	composite z-score [14]	z-score [15]	composite z-score (Lefty1)	composite z-score [16]	z-score [17]
C=CCC(OC(C)=O)[C@@H]1[C@@H](N(Cc2ccc(-c3ccccc3)cc2)C(=O)c2ccc(-c3ccccc3)cc2)c2cc(OCCCO)ccc2N1C(=O)c1ccc(-c2ccccc2)cc1 (stereo not given in full)	0.0452	-0.254 (inactive)	0.11	0.0086	-0.0914	0.57	-0.0163	-0.821	0.0312	-0.473	-0.726	0.274	0.63	-0.705	0.288	-0.215	2.51	-0.418	0.0316	-1.15 (inactive)
C=CCN1C(=O)[C@@]2(O[C@@H](CCn3cc(CCO)nn3)[C@H]([Si](C)(C)c3ccc(OC)cc3)[C@H]2C)c2cc(N3C(=O)c4cccc5cccc3c45)ccc21	0.681	-0.128 (inactive)	-0.0299	-0.0703	0.455	0.249	0.15	0.966	0.0449	1.09	0.29	0.511	0.608	0.807	0.816	0.973	-1.38	0.537	1.1	-1.96 (inactive)
NCCCCCNC(=O)[C@H]1C[C@H]2C(=O)NCC(=O)N2[C@H]1c1ccc(O)cc1	1.06	0.696 (inactive)	0.0596	-0.105	0.685	1.08	0.521	1.29	1.14	1.22	2.54	1.19	0.366	0.97	1.48	1.75	0.68	1.69	1.3	-1.04 (inactive)
CC(C)CNC(=O)[C@@H]1c2ccccc2C(=O)N(Cc2ccc(OC(F)(F)F)cc2)[C@H]1c1ccc(CO)cc1	0.0335	0.465 (inactive)	0.0813	0.0081	0.572	2.36	0.0712	1.3	-0.0181	1.07	1.31	1.19	1.04	0.647	1.34	1.09	0.71	1.52	0.75	-1.25 (inactive)
CCCCC(=C=CC[C@@H](O)c1ccc(OCCO)cc1)C[C@@H](O)c1cc(Cl)cc(Cl)c1O	0.645	0.0371 (inactive)	0.151	-0.048	0.674	0.886	0.673	0.661	-0.101	0.486	0.155	0.597	0.507	0.556	0.63	0.594	1.28	0.255	1.21	-3.02 (inactive)
CC(C)(C)OC(=O)CC[C@@]1(C(=O)N2CCOCC2)N=C(c2ccc(OCCCO)cc2)O[C@@H]1c1ccccc1	1.01	-0.0503 (inactive)	0.0927	-0.0017	0.904	3.76	0.599	1.31	-1.26	0.962	3.83	1.25	0.217	0.938	1.33	0.324	2.16	-0.508	1.54	-1.99 (inactive)
COC(=O)c1c(CC[C@@H](CO)NC(=O)Nc2ccc(OC)cc2)oc(C(=O)Cc2ccccc2)c1C(=O)OC	0.771	0.466 (inactive)	-0.004	-0.0776	0.656	0.261	0.21	0.603	0.12	0.688	-0.177	0.45	-0.181	0.211	0.473	0.434	1.02	1.08	0.371	-1.37 (inactive)
O=C(N1CCCCC1)[C@@]1(Cc2ccccc2)N=C(c2ccc(OCCCO)cc2)O[C@H]1c1ccccc1	0.955	0.0926 (inactive)	0.214	0.308	0.797	3	0.849	1.23	-1.34	1.11	2.02	1.07	1.42	0.124	0.622	-0.12	-0.741	-0.341	1.07	-1.52 (inactive)
CO[C@H]1O[C@H](CO)[C@@H](OC(=O)Nc2ccccc2)[C@H](OC(=O)Nc2ccccc2-c2ccccc2)[C@@H]1OC(=O)Nc1ccccc1-c1ccccc1	0.903	-0.0038 (inactive)	0.224	-0.094	0.419	1.9	0.381	1.3	-0.138	1.19	2.82	1.22	1.11	0.976	1.07	0.478	0.458	0.36	1.26	-1.24 (inactive)
